# HTT cytoprotect: protects HTT-Q103 PC12 cells, measured by ATP; 0.14% of 230,000 active; Potency, µM (top dose mostly 56.4 µM), for the others: cytoprotection (ATP increase), most hits filed as activators; AID 1471; PC12 HTT-Q103 induced, cytoprotection, ATP luminescence, 40 h; further: potency means the concentration at half of the fitted maximal effect; % of control where 0% means no effect; nearly all actives have a fitted effect of over 45% in size
#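 PC12 cells stably carrying ecdysone-inducible Htt exon 1 (Q103)–GFP were induced with 100 nM tebufenozide (final) alongside library compounds in a dose series. Cytoprotection was scored as retained ATP by ATPlite luminescence.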
# JMJD2E inh: JMJD2E (human) inhibition; B2RXH2; JMJD2E catalytic domain, FDH-coupled NADH fluorescence (FDH is formaldehyde dehydrogenase); Potency, µM (highest dose often 57.1 µM), for the others: top-dose activity change, negative = inhibition, most hits filed as inhibitors; 1.6% of 230,000 active; AID 2147; active means well fitted inhibition curve with a large enough effect, not every such curve was filed as active; inconclusive means small, poorly fitted or top-dose-only effect, or another doubt; inactive means no such curve, though single readings can be large or run the other way;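 further: potency means the concentration at half of the fitted maximal effect; 0% = wells with enzyme and -100% = buffer wells without enzyme; nearly all actives have a fitted effect of over 50% in size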
# HPGD block: blocks human HPGD enzyme activity; Potency, µM, for the others: at the top dose activity change, negative = inhibition, actives largely listed as inhibitors; purified HPGD, NADH fluorescence kinetic, PGE2 substrate; 4.3% of 150,000 active; AID 894; active means well fitted inhibition curve with a large enough effect, not every such curve was filed as active; inconclusive means small, poorly fitted or top-dose-only effect, or another doubt; inactive means no such curve, though single readings can be large or run the other way; further: potency means the concentration at half of the fitted maximal effect; on the % scale 0 is the no-effect control and ±100 the full control effect
# Target sequence (P15428 whole entry, looked up): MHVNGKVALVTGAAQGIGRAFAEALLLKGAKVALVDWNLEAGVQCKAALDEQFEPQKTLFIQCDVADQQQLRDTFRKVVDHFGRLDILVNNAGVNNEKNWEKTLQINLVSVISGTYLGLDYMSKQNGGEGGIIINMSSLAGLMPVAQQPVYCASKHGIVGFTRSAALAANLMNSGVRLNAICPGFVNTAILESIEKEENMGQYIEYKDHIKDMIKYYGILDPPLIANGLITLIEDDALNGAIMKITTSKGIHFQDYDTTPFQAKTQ
#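 NADH formation kinetics: reaction with 30 uM PGE2 and 1 mM NAD+ (final), 20 nM enzyme, Tris-HCl pH 8 with Tween 20, after 15 min compound preincubation at room temperature. Fluorescence change, last versus first of five reads.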
# ALDH1A1 block: ALDH1A1 (human) enzyme inhibition | P00352 | Purified ALDH1A1, NADH fluorescence, propionaldehyde substrate | Potency, µM (highest dose often 75.3 µM), without a hit: top-dose activity, negative = inhibition, usual class: inhibitors | 7.3% of 220,000 active; active means well fitted inhibition curve with a large enough effect, not every such curve was filed as active; inconclusive means small, poorly fitted or top-dose-only effect, or another doubt; inactive means no such curve, though single readings can be large or run the other way;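 further: potency means the concentration at half of the fitted maximal effect; plate controls were no enzyme wells and a reference inhibitor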
# Target sequence (P00352 whole entry, looked up): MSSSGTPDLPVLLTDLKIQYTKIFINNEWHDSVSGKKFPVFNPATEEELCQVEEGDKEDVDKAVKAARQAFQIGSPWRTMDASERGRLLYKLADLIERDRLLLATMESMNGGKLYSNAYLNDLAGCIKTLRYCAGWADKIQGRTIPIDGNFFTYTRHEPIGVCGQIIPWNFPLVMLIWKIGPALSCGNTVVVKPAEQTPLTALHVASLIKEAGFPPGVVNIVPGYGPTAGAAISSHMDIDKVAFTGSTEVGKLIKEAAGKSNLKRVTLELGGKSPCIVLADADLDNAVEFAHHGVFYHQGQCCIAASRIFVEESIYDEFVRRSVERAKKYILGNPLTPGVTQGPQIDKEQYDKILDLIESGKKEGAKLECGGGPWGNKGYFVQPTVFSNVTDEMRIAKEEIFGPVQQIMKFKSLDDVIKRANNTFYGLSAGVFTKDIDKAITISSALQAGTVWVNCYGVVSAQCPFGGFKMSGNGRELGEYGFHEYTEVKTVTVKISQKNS
# CBFb RUNX1 block: blocks binding between human CBF-beta and RUNX1. AlphaScreen CBFb-His/RUNX1-biotin binding, biochemical. Potency, µM (titrated, usually from 59.8 µM), for the others: at the highest dose activity, negative = inhibition, actives largely listed as inhibitors. 230,000 tested, under 10 active. AID 1477; further: % of control where 0% means no effect
#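 AlphaScreen proximity signal reports loss of binding between His-tagged CBF-beta and biotin-labelled RUNX1, each at 30 nM. Proteins are pre-associated for 20 minutes, compounds added for 15 minutes, then beads for 90 minutes, all at ambient temperature.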
# HTT aggregate: mutant huntingtin aggregation inhibition; Potency, µM (doses to about 46.1 µM), without a hit: at the top dose activity change, negative = inhibition, most hits filed as inhibitors; PC12 HttQ103-GFP aggregates, Acumen cytometry, 40 h; 1.1% of 220,000 active; further: potency means the concentration at half of the fitted maximal effect; on the % scale 0 is the no-effect control and ±100 the full control effect; nearly all actives have a fitted effect of over 60% in size
#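 Aggregates are detected as GFP objects 1–25 µm with signal 6 STDEV over background in lysates of induced PC12 cells. These carry Huntingtin exon 1 with 103 glutamines fused to GFP under an ecdysone promoter; compounds titrated.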
# Numbers without * were called inactive; u = inconclusive; x = no result shown; ! = a repeat was not active; [ ] = remark or other dose. An excerpt weighted towards active compounds, which were near 9.8% of everything screened. Unless noted, the call rests on the fitted dose curve; in most records, active means well fitted curve in the direction sought with a large enough effect; inconclusive means small, poorly fitted or top-dose-only effect, or another doubt; inactive means no such curve, though single readings can be large; an effect the other way counts as inactive or inconclusive.
SMILES,HTT cytoprotect,JMJD2E inh,HPGD block,ALDH1A1 block,CBFb RUNX1 block,HTT aggregate
COc1ccc2cc(CN(CCCN3CCOCC3)Cc3nnnn3C3CCCCC3)c(=O)[nH]c2c1,-15.8%,u,-2.9%,12.6µM*,1.8%,5.3%
O=C(O)c1ccc(Cl)cc1Cl,-10.3%,x,-11.0%,-9.3%,5.0%[21.7 µM],x
Cc1ccc(-c2cc(Cc3ccc(N(C)C)cc3)c(=O)[nH]n2)cc1,12.4%[10 µM],-1.4%,x,x,-8.9%,19.5%[9.22 µM]
CCC1CCCCN1C(=O)COc1cc(=O)n(C)c2ccccc12 (stereo not drawn),-15.3%,-10.8%,u,u,0.1%,14.0%
CCOc1ccccc1-c1c2cc(O)c(=O)cc-2oc2cc(O)c(O)cc12,7.5%[10 µM],-9.2%,17.8µM*,20µM*,-6.1%,-3.6%
Cc1ccc(NC(=O)CCn2c(=S)oc3ccccc32)cc1,-28.3%,-6.0%,x,-2.4%,5.5%,-6.0%
O=C(NNC(=O)c1ccccc1C(=O)O)c1ccc(O)cc1,-68.3%,3.7%,x,-2.0%,2.6%,1.6%[9.22 µM]
Cc1noc(NS(=O)(=O)c2ccc(NC(=O)CSc3nc4c(cc3C#N)CCCC4)cc2)c1C,-12.2%,0.1%,28.2µM*,28.2µM*,-0.7%,7.1%
CCC1CCCCN1C(=O)c1cc(-c2ccc(Cl)c(Cl)c2)on1 (stereo not drawn),-1.4%[10 µM],1.5%,4.47µM*,-1.2%,-4.7%,-11.2%
C=CC(C)(C)c1[nH]c2ccccc2c1C1=C(O)C(=O)C(c2c[nH]c3c(CC=C(C)C)cccc23)=C(O)C1=O,3.5%,25.1µM*,25.1µM*,u,x,x
CS(=O)(=O)Nc1cccc(-c2nc(NCCN3CCOCC3)c3ccccc3n2)c1,-8.1%,4.1%,-6.8%,-1.1%,x,x
CN1C=CC=C/C1=C1\SC(=S)N(N)C1=O,-25.3%,-16.1%,x,u,-4.9%,10.4%
COc1ccc(S(=O)(=O)O/N=C2\CCSc3ccc(C)cc32)cc1,8.6%[10 µM],-0.9%,-7.3%,7.08µM*,9.6%,-10.4%
CCC(=O)Nc1cccc(C2=NOC3(C2)C[C@H](C(N)=O)N(C(=O)CC#N)C3)c1 (stereo partly drawn),-29.4%[10 µM],-5.9%,x,x,9.1%,-4.2%[9.22 µM]
N#C/C(=C/c1cc[nH]c1)C(N)=S,-19.8%,1.7%,x,u,-8.5%,-15.2%
CC(C)(C)OC(=O)N1CCC[C@H]1c1nnc(SC/C=C/c2ccccc2)o1,12.1%[0.074 µM],-6.1%,x,22.4µM*,6.8%,-13.5%
Cc1cnc(-c2nnc(N(C)C(=O)c3cnccn3)s2)cn1,-3.9%[10 µM],x,x,x,x,x
Cc1ccc(NC(=O)/C(Cl)=C\c2ccccc2)cc1,-33.0%,7.4%,-22.2%,3.98µM*,-12.6%,-25.6%
COc1ccc(CNS(=O)(=O)c2ccccc2Br)cc1,-6.6%[10 µM],-2.7%,x,x,1.6%,-9.3%[9.22 µM]
COc1ccc(NC(=O)C/C(C)=N/NC(=O)C(=O)NC(C)C)c(OC)c1,x,2.5%,x,2.7%,-5.1%,x
O=C(c1cccc(Cl)c1)N1CCN(c2ccccn2)CC1,5.4%,-9.4%,-12.1%,u,7.0%,3.5%
CCn1c(CC(=O)Nc2cccc(Cl)c2Cl)nnc1SCCOc1ccc(OC)cc1,6.3%,-4.8%,-5.1%,14.1µM*,-6.1%,-5.7%
O=C(C1CCN(c2ccc(N3CCOCC3)nn2)CC1)N1CCN(c2ccc(F)cc2)CC1,0.7%,u,u,u,1.3%,-7.0%
CCc1ccccc1NC(=O)CC(c1ccc(OC)cc1)n1cccc1 (stereo not drawn),-9.2%[10 µM],-4.0%,-0.5%,u,-9.5%,-12.1%
COc1cccc(/C=N/NC(=O)c2ccc(=O)[nH]n2)c1O,-0.8%[10 µM],12.6µM*,x,16.2%,-28.1%,0.3%[9.22 µM]
SMILES,HTT cytoprotect,JMJD2E inh,HPGD block,ALDH1A1 block,CBFb RUNX1 block,HTT aggregate
O=C(Nc1ccc(O)cc1)c1cc2ccccc2c(=O)s1,-19.7%[10 µM],-0.9%,x,-4.9%,9.8%,-28.0%[9.22 µM]
O=C(c1ccccc1)c1ccc(N2CCCC2)cc1,-41.1%,-19.2%,14.1µM*,u,u,-39.5%
Cc1cc(C)nc(SCSc2nc(C)cc(C)n2)n1,15.9%,-16.6%,-21.0%,8.0%,5.4%,19.2%
Cc1ccc(N2C(=O)C3C4C=CC(CNC(=S)N5CCN(c6ccccn6)CC5)(O4)C3C2=O)cc1 (stereo not drawn),-15.5%,u,x,u,-5.4%,u
c1coc(-c2nnc(SCc3cn4ccccc4n3)o2)c1,-10.1%,6.2%,-12.3%,4.8%,2.3%,4.6%
O=C(Nc1ccc(-c2nnc3n2CCCCC3)cc1)c1cnccn1,8.9%,3.1%,10µM*,3.3%,-3.9%,6.1%
N#CCCN(Cc1ccccc1)C(=S)NC(=O)c1ccccc1,2.0%[10 µM],-5.7%,-24.7%,14.1µM*,6.8%,-1.3%
O=C(OC1CCCCC1)c1ccc(NC(=O)C2CCCCC2)cc1,-45.0%,-5.0%,-3.1%,-14.3%,13.2%,-12.6%[9.22 µM]
CCn1c(Cl)c(C=O)s/c1=N\S(=O)(=O)c1ccccc1,-96.8%[10 µM],6.1%,x,x,-5.2%,1.41µM*
O=C(CSc1nc2ccccc2c(=O)n1Cc1ccco1)N1CCCCCC1,-25.9%,3.5%,-20.3%,u,-3.1%,u
Cc1c(C(=O)O)c(O)cc2c1C(=O)c1c(O)c([C@H]3O[C@H](CO)[C@@H](O)[C@H](O)[C@H]3O)c(O)c(O)c1C2=O,-34.5%[1.9 µM],7.94µM*,17.8µM*,11.2µM*,u,-3.8%
CC/C=C\C/C=C\C/C=C\CCCCCCCCCCCC(=O)O,6.7%,-4.4%,-17.9%,22.4µM*!,9.2%,x
O=C1c2ccccc2CN1CCNC(=S)NC1CCCCC1,-51.5%,7.5%,x,4.9%,-1.5%,4.6%
COC(=O)c1sccc1NC(=O)c1c(-c2ccccc2)noc1C,-6.3%[10 µM],0.5%,-18.3%,8.91µM*,-2.5%,-9.6%
CN(CC(=O)Nc1ccc(N2CCOCC2)cc1)Cc1c(O)ccc2ccccc12,u,u,x,3.55µM*,1.1%,18.3%
CC(C)c1ccc(/C=C2\CC/C(=C\C=N\N(C)C)C2=O)cc1,-26.4%,u,-23.4%,0.398µM*,-0.9%,5.9%[9.22 µM]
CC(=O)Nc1ccc(S(=O)(=O)Nc2nc3ccccc3nc2Nc2ccccc2)cc1,9.2%[10 µM],u,-18.2%,-10.3%,12.5%,8.1%
O=C(NCCc1ccccc1)c1oc2ccccc2c1COc1ccccc1,37.1%[10 µM],-2.6%,-15.3%,-2.6%,u,14.1µM*
CC(C)c1ccc(O)c(O)c(=O)c1 (tested in a mixture with another compound),12.0%[10 µM],x,-8.2%,-5.4%[13.5 µM],x,x
CNC(=S)n1cnc(N)n1,30.3%[10 µM],-5.1%,x,x,9.5%,-28.7%[9.22 µM]
